This test addresses furin, P09958. Kind of test: furin cleavage Z-score vs untreated control; higher = more cleavage, active = 3.5 or more, inactive = 1 or less, 8 variable residues between constant flanks. In a few lines:
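Peptides 8 residues long, fused to a cDNA oligonucleotide, were fixed to magnetic beads by the N-terminus and exposed to purified furin. The 0.01 ml reactions contained 50 mM HEPES pH 7.5 with CaCl2 and NaCl at 1:10 enzyme:substrate and ran 7.5, 15 or 30 min. For the cleavage Z-score, log counts of sequenced released DNA were compared with furin-free reactions, lowess-adjusted and scaled by median absolute deviation.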

The text below walks through data of the supplement of paper PMC3545927.

The other results are listed elsewhere or left out. The true hit rate is not given.

Sequence of furin, P09958 (P09958 whole entry, the tested form may be a part): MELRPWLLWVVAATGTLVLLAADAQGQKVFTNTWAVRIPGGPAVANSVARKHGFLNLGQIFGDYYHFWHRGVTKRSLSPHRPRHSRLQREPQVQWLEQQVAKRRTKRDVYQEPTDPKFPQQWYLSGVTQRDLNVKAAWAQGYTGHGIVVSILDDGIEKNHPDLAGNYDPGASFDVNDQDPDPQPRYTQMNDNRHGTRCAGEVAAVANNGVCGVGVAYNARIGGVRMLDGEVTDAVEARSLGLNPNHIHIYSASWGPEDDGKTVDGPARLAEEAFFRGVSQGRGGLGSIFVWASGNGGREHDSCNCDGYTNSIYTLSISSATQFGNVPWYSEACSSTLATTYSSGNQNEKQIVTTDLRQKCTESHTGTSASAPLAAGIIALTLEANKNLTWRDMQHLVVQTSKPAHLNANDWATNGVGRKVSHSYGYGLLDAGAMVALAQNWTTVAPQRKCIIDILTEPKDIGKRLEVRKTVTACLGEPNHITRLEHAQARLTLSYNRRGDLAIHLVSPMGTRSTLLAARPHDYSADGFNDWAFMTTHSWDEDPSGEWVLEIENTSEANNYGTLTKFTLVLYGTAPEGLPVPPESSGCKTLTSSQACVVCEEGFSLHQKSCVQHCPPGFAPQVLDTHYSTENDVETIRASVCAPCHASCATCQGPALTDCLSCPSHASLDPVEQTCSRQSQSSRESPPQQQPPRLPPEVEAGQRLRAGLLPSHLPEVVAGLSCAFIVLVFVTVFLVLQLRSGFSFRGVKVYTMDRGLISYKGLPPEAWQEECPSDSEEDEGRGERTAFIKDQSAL

B1: HC47 (peptide)
chain: CATTPWSGSWAGNASASA
In the case of B1, the “furin cleavage Z-score” value is, setting by setting: (7.5 min) -0.899 (inactive); (15 min) -0.0349 (inactive); (30 min) -1.02 (inactive).

B2: HC2004 (peptide)
chain: CAVICCSMSYAGNASASA
Take B2: the “furin cleavage Z-score” value runs as follows: (7.5 min) -1.33 (inactive); (15 min) -0.628 (inactive); (30 min) 0.99 (inactive).

B3: HC687 (peptide)
chain: CANQVEGEVQAGNASASA
For the sequence B3, the “furin cleavage Z-score” value reads like this: (7.5 min) -1.48 (inactive); (15 min) -0.19 (inactive); (30 min) -1.34 (inactive).

B4: FS-231 (peptide)
chain: CAEKSRAKRQAGNASASA
In the case of B4, the “furin cleavage Z-score” value (7.5 min) was 9.72 (active), the “furin cleavage Z-score” value (15 min) was 8.1 (active) and the “furin cleavage Z-score” value (30 min) is 6.51 (active).

B5: HC2313 (peptide)
chain: CARVPCHRPSAGNASASA
On to B5, for which the “furin cleavage Z-score” value reads like this: (7.5 min) -0.0296 (inactive); (15 min) 0.363 (inactive); (30 min) -0.117 (inactive).

B6: FS-1393 (peptide)
chain: CARDVRSRRPAGNASASA
Take B6: the “furin cleavage Z-score” value runs as follows: (7.5 min) 0.0934 (inactive); (15 min) 0.513 (inactive); (30 min) 0.621 (inactive).

B7: FS-1605 (peptide)
chain: CAQKDRARRPAGNASASA
Consider B7, for which the “furin cleavage Z-score” value reads like this: (7.5 min) 0.51 (inactive); (15 min) -1.09 (inactive); (30 min) 0.363 (inactive).

B8: FS-328 (peptide)
chain: CAFRVRSRRWAGNASASA
As to B8, the “furin cleavage Z-score” value by setting is: (7.5 min) 8.66 (active); (15 min) 9.61 (active); (30 min) 9.2 (active).

B9: FS-80 (peptide)
chain: CAQKVRPRRWAGNASASA
As to B9, the “furin cleavage Z-score” value reads like this: (7.5 min) 9.9 (active); (15 min) 11.7 (active); (30 min) 9.5 (active).

B10: FS-235 (peptide)
chain: CAFRNRNQRIAGNASASA
Turning to B10, the “furin cleavage Z-score” value was -0.28 (inactive) (7.5 min), -1.55 (inactive) (15 min) and 0.794 (inactive) (30 min).

B11: HC1320 (peptide)
chain: CAPKSPPVPPAGNASASA
In the case of B11, the “furin cleavage Z-score” value (7.5 min) was -0.644 (inactive), the “furin cleavage Z-score” value (15 min) was 0.94 (inactive) and the “furin cleavage Z-score” value (30 min) was -0.0681 (inactive).

B12: FS-2247 (peptide)
chain: CAKIKRSVSPAGNASASA
As for B12, the “furin cleavage Z-score” value is 4.13 (active) (7.5 min), 3.63 (active) (15 min) and 4.32 (active) (30 min).

B13: FS-2876 (peptide)
chain: CAPLKRSVSLAGNASASA
As for B13, the “furin cleavage Z-score” value is, setting by setting: (7.5 min) 0.317 (inactive); (15 min) 2.22; (30 min) 2.88.

B14: FS-2477 (peptide)
chain: CAGLKRSVSRAGNASASA
For the sequence B14, the “furin cleavage Z-score” value (7.5 min) is -0.266 (inactive), the “furin cleavage Z-score” value (15 min) was -1.67 (inactive) and the “furin cleavage Z-score” value (30 min) was 0.712 (inactive).

B15: HC1615 (peptide)
chain: CALRKLGVPPAGNASASA
Consider B15, for which the “furin cleavage Z-score” value was 0.313 (inactive) (7.5 min), 0.845 (inactive) (15 min) and 0.629 (inactive) (30 min).

B16: FS-2540 (peptide)
chain: CAKAKRSVPPAGNASASA
Take B16: the “furin cleavage Z-score” value runs as follows: (7.5 min) 9.65 (active); (15 min) 9.24 (active); (30 min) 7.46 (active).

B17: HC365 (peptide)
chain: CAQNVQLINTAGNASASA
With B17, the “furin cleavage Z-score” value (7.5 min) is -0.00687 (inactive), the “furin cleavage Z-score” value (15 min) was 0.24 (inactive) and the “furin cleavage Z-score” value (30 min) is 0.289 (inactive).

B18: HC2312 (peptide)
chain: CAEVPCHRPSAGNASASA
In the case of B18, the “furin cleavage Z-score” value by setting is: (7.5 min) 0.893 (inactive); (15 min) 0.385 (inactive); (30 min) 0.669 (inactive).

B19: HC722 (peptide)
chain: CACTCGSSDLAGNASASA
As for B19, the “furin cleavage Z-score” value was -1.16 (inactive) (7.5 min), -3.51 (inactive) (15 min) and -0.486 (inactive) (30 min).

B20: FS-154 (peptide)
chain: CAALCRHRRLAGNASASA
B20: the “furin cleavage Z-score” value reads like this: (7.5 min) 4.73 (active); (15 min) 5.6 (active); (30 min) 6.55 (active).

B21: FS-1531 (peptide)
chain: CAHAYRHRRLAGNASASA
As to B21, the “furin cleavage Z-score” value is 0.687 (inactive) (7.5 min), 2.16 (15 min) and 3.53 (active) (30 min).

B22: FS-247 (peptide)
chain: CAHAYRPGRRAGNASASA
Take B22: the “furin cleavage Z-score” value is, setting by setting: (7.5 min) -0.291 (inactive); (15 min) -0.643 (inactive); (30 min) 1.65.

B23: HC1172 (peptide)
chain: CAGIMHTRCHAGNASASA
With B23, the “furin cleavage Z-score” value is 1.75 (7.5 min), 2.22 (15 min) and 0.438 (inactive) (30 min).

B24: FS-1477 (peptide)
chain: CARASRAKRRAGNASASA
For the sequence B24, the “furin cleavage Z-score” value runs as follows: (7.5 min) 11.9 (active); (15 min) 12.4 (active); (30 min) 8.04 (active).

B25: FS-119 (peptide)
chain: CACPRRAKRRAGNASASA
Regarding B25, the “furin cleavage Z-score” value (7.5 min) was 4.82 (active), the “furin cleavage Z-score” value (15 min) was 4.82 (active) and the “furin cleavage Z-score” value (30 min) was 5.05 (active).

B26: FS-1559 (peptide)
chain: CARASRNKRPAGNASASA
With B26, the “furin cleavage Z-score” value is 0.256 (inactive) (7.5 min), -0.194 (inactive) (15 min) and 0.132 (inactive) (30 min).

B27: FS-2132 (peptide)
chain: CARATRKIGIAGNASASA
As to B27, the “furin cleavage Z-score” value is, setting by setting: (7.5 min) -0.496 (inactive); (15 min) -1.56 (inactive); (30 min) -0.101 (inactive).

B28: FS-2893 (peptide)
chain: CARASRSIRIAGNASASA
In the case of B28, the “furin cleavage Z-score” value runs as follows: (7.5 min) 3.6 (active); (15 min) 6.75 (active); (30 min) 7.27 (active).

B29: FS-2891 (peptide)
chain: CARASRGGGGAGNASASA
Turning to B29, the “furin cleavage Z-score” value (7.5 min) is -0.8 (inactive), the “furin cleavage Z-score” value (15 min) was -0.464 (inactive) and the “furin cleavage Z-score” value (30 min) was -0.232 (inactive).

B30: HC2374 (peptide)
chain: CAEVPCHKPSAGNASASA
On to B30, for which the “furin cleavage Z-score” value runs as follows: (7.5 min) 0.115 (inactive); (15 min) 1; (30 min) -0.202 (inactive).

B31: HC1807 (peptide)
chain: CADFMEECSQAGNASASA
B31: the “furin cleavage Z-score” value is 0.00727 (inactive) (7.5 min), -0.301 (inactive) (15 min) and -1.48 (inactive) (30 min).

B32: HC599 (peptide)
chain: CAMCAVHPTLAGNASASA
Consider B32, for which the “furin cleavage Z-score” value was -1.6 (inactive) (7.5 min), -0.0857 (inactive) (15 min) and -0.861 (inactive) (30 min).

B33: HC848 (peptide)
chain: CAFYGKAIPLAGNASASA
As for B33, the “furin cleavage Z-score” value is 0.497 (inactive) (7.5 min), -0.506 (inactive) (15 min) and -2.2 (inactive) (30 min).

B34: HC1157 (peptide)
chain: CATWLKAKLMAGNASASA
As to B34, the “furin cleavage Z-score” value by setting is: (7.5 min) 3.1; (15 min) 1.6; (30 min) 3.5 (active).

B35: FS-1547 (peptide)
chain: CANNARAARSAGNASASA
With B35, the “furin cleavage Z-score” value was 5.1 (active) (7.5 min), 5 (active) (15 min) and 5.02 (active) (30 min).

B36: FS-366 (peptide)
chain: CANILRKARSAGNASASA
On to B36, for which the “furin cleavage Z-score” value was 9.27 (active) (7.5 min), 9.75 (active) (15 min) and 7.85 (active) (30 min).

B37: HC224 (peptide)
chain: CATCGFADLMAGNASASA
As to B37, the “furin cleavage Z-score” value (7.5 min) was -0.244 (inactive), the “furin cleavage Z-score” value (15 min) is -0.821 (inactive) and the “furin cleavage Z-score” value (30 min) is -0.0608 (inactive).

B38: FS-1659 (peptide)
chain: CATLLRAARSAGNASASA
For the sequence B38, the “furin cleavage Z-score” value (7.5 min) is 4.67 (active), the “furin cleavage Z-score” value (15 min) was 4.38 (active) and the “furin cleavage Z-score” value (30 min) was 3.86 (active).

B39: HC1580 (peptide)
chain: CALWARMILMAGNASASA
As to B39, the “furin cleavage Z-score” value was -0.179 (inactive) (7.5 min), -0.799 (inactive) (15 min) and -1.16 (inactive) (30 min).

B40: HC1922 (peptide)
chain: CATTPCSGQWAGNASASA
Turning to B40, the “furin cleavage Z-score” value was -0.163 (inactive) (7.5 min), -0.899 (inactive) (15 min) and -0.665 (inactive) (30 min).

B41: HC554 (peptide)
chain: CAVYTFYGMWAGNASASA
In the case of B41, the “furin cleavage Z-score” value (7.5 min) was -0.934 (inactive), the “furin cleavage Z-score” value (15 min) is -0.697 (inactive) and the “furin cleavage Z-score” value (30 min) was -0.425 (inactive).

B42: HC2528 (peptide)
chain: CASTPCSWHLAGNASASA
For the sequence B42, the “furin cleavage Z-score” value (7.5 min) was found to be 1.37, the “furin cleavage Z-score” value (15 min) was 0.165 (inactive) and the “furin cleavage Z-score” value (30 min) is -0.0279 (inactive).

B43: HC2562 (peptide)
chain: CASTPCSAQLAGNASASA
In the case of B43, the “furin cleavage Z-score” value was -1.59 (inactive) (7.5 min), 0.487 (inactive) (15 min) and 0.259 (inactive) (30 min).

B44: HC2456 (peptide)
chain: CAEGEVPCHRAGNASASA
For the sequence B44, the “furin cleavage Z-score” value reads like this: (7.5 min) 1.8; (15 min) 1.4; (30 min) 0.687 (inactive).
